Screens: PubChem BioAssay, Broad Institute
The list is not random: actives were taken first. Their share in the collection is about 1.2%.
NSD2 HMT inh: NSD2 (human) methyltransferase inhibition | NSD2 peptide methylation, AlphaScreen, 120 min | inhibition, % at 12.5 µM | actives 0.54% (n = 310,000) | AID 743445; in the data active means inhibition above about 50%
Casp6 inh: blocks human caspase-6 cleavage activity. inhibition, % at 12.5 µM. P55212. purified caspase-6, Z-VEID-R110 cleavage fluorescence. actives 0.53% (n = 350,000);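 active means mean inhibition across replicates at least about 35%, with every replicate also reaching that limit, limit read from the data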
Target sequence (P55212 24-179 limits assumed): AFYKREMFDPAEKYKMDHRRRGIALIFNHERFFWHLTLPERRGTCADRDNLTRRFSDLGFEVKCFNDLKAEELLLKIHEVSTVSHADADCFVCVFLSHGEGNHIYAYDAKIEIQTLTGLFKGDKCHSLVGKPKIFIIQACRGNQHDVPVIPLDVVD
Target sequence (P55212 194-293 limits assumed): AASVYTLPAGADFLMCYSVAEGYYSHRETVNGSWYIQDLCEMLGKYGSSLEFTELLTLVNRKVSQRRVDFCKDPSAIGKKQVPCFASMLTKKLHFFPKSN
RAD54 inh: inhibitors of human RAD54 branch migration. inhibition, % at 10.4 µM. actives 0.14% (n = 360,000). AID 602329. RAD54 Holliday junction branch migration, FAM/BHQ fluorescence;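 active means mean normalized replicate activity at least 40 and at least half of replicates scoring 40 or more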;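 further: inhibitors cause a drop in the FAM fluorescence signal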
Glyco luc inh: N-linked glycosylation inhibition. D54 ERlucT glycosylation luciferase reporter, 24 h; percent of 100 nM tunicamycin response. actives 0.23% (n = 360,000). reporter increase, % at 12.5 µM;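 active means mean luciferase reporter signal, scaled so untreated is 0 and the glycosylation-blocking control 100, at or above a set limit in every replicate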;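 further: luciferase carries N-glycosylation sites so blocking glycosylation raises the light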
RAD52 anneal inh: blocks human RAD52 DNA annealing. P43351. recombinant RAD52 DNA annealing, FRET fluorescence. inhibition, % at 18.7 µM. actives 0.46% (n = 360,000);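 active means every replicate showing at least 50% inhibition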
Target sequence (P43351 whole entry, looked up): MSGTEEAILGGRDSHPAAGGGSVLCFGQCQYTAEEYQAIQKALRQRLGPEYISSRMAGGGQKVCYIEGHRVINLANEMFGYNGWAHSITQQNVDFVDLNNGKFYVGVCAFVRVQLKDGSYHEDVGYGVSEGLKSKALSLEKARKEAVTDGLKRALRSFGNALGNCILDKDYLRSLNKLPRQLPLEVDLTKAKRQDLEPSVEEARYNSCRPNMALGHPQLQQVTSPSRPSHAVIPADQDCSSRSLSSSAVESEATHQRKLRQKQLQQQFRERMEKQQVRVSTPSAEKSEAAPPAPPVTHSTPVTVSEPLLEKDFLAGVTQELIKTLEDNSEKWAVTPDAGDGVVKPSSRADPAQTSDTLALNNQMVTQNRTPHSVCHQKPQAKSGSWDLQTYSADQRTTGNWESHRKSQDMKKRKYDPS
Of the large screens only hits and unclear results are named; the others gave an inactive call; ! = not active in a repeat.

COCc1cc(=O)n2[nH]c(-c3ccco3)cc2n1	none
O=C(O)c1ccc(N/N=C/C=C/c2ccc([N+](=O)[O-])o2)cc1	Casp6 inh 75 (no result: NSD2 HMT inh)
C[C@@H]1CN([C@H](C)CO)C(=O)c2cc(N(C)C)ccc2O[C@H]1CN(C)C(=O)Nc1ccc(C(F)(F)F)cc1	none (no result: NSD2 HMT inh, Glyco luc inh)
Cc1noc(C)c1S(=O)(=O)N(C)C[C@H]1OCCCC[C@H](C)Oc2ccc(NC(=O)Nc3cccc4ccccc34)cc2C(=O)N([C@H](C)CO)C[C@@H]1C	none (no result: NSD2 HMT inh, Glyco luc inh)
Cc1nnc(NC(=O)CSc2ccc(-c3ccco3)nn2)s1	Casp6 inh 35.4 (no result: RAD54 inh)
CCCCN1Cc2c(nc3cc(-c4ccco4)[nH]n3c2=O)C1=O	Casp6 inh 44
COc1ccc(CCNC(=O)C2CCN(S(=O)(=O)c3ccc4nc5c(c(C(=O)O)c4c3)CCCC5)CC2)cc1OC	none
CCOC(=O)COc1ccc(Br)cc1/C=C\c1[nH]c(=O)[nH]c(=O)c1[N+](=O)[O-]	Casp6 inh 56.4 (no result: RAD54 inh)
COc1ccccc1NC(=O)C(C)OC(=O)CCC1CCCCC1 (stereo not given)	Casp6 inh 53
O=C(NC1CCC1)[C@H]1[C@H](CO)[C@H]2Cn3c(ccc(C4=CCCCC4)c3=O)[C@H]2N1C(=O)C1CCOCC1	none (no result: NSD2 HMT inh, Glyco luc inh)
O=c1c2ccccc2oc2cc(NCCCn3ccnc3)ccc12	none (no result: NSD2 HMT inh)
COCCNC(=O)c1cnn2c(C(F)(F)F)cc(-c3ccc(C)cc3)nc12	none
O=C(Cc1cccs1)N/N=C/C=C/c1ccco1	Casp6 inh 38
O=C(O)/C=C/C(=O)N1Cc2cc3ccccc3nc2C1	Casp6 inh 54
O=C(NCc1ccccc1)c1ccc(Br)cc1[N+](=O)[O-]	none (no result: NSD2 HMT inh, Glyco luc inh)
COc1ccc(C(=O)Nc2cc(C(=O)O)cc(C(=O)O)c2)cc1Cl	Casp6 inh 81.6 (no result: RAD54 inh)
Cc1ccccc1-c1ccc(C2[C@@H]3CN(C(=O)Nc4cccc(F)c4)C[C@H]2N3)cc1 (stereo not given in full)	RAD52 anneal inh 72! (no result: NSD2 HMT inh, RAD54 inh, Glyco luc inh)
COc1ccc(CN(C)C[C@@H]2Oc3ccc(NC(=O)CCCN(C)C)cc3C(=O)N([C@H](C)CO)C[C@H]2C)cc1	none (no result: NSD2 HMT inh, Glyco luc inh)
Cc1nc(NC2=NCN(CCCN3CCOCC3)CN2)nc2c(C)cccc12	RAD54 inh 81.0 (no result: NSD2 HMT inh, Casp6 inh, RAD52 anneal inh)
CCC(OCC(O)CN1CCN(CCN2C(=O)c3cccc4cccc(c34)C2=O)CC1)c1ccccc1 (stereo not given)	none (no result: Casp6 inh, RAD54 inh, RAD52 anneal inh)
CCC(CO)Oc1cc(NC(=O)c2ccc(N)cc2)c2ncn(C(C)C)c2c1 (stereo not given)	Casp6 inh 38.2 (no result: NSD2 HMT inh)
Cc1ccc(C)c(S(=O)(=O)Nc2ccc3oc(C)c(C(=O)O)c3c2)c1	Casp6 inh 69.2
O=C(CN1C(=O)/C(=C\c2ccco2)SC1=S)Nc1ccc(O)cc1C(=O)O	Casp6 inh 73 (no result: NSD2 HMT inh)
COc1nc(-c2cccc([N+](=O)[O-])c2)nc2ccccc12	none
COc1ccc(NC(=S)NCCc2ccccc2)c(C)c1	Casp6 inh 36
C[C@H](CO)N1C[C@H](C)[C@H](CN(C)CC2CCCCC2)OCCCC[C@H](C)Oc2ccc(NC(=O)Nc3ccccc3)cc2C1=O	none (no result: NSD2 HMT inh, Glyco luc inh)
O=C(C[C@H]1CC[C@@H]2[C@H](COC[C@H](O)CN2S(=O)(=O)c2ccc(F)cc2)O1)N[C@@H]1CCN(Cc2ccccc2)C1	none (no result: NSD2 HMT inh, Glyco luc inh)
COc1ccc2c(c1)C(=O)N1[C@H]3c4cc(OC)ccc4OC[C@@H]3[C@H](c3ccccc3)[C@]1(C)C(=O)N2	Glyco luc inh 61.5 (no result: NSD2 HMT inh)
O=C(O)/C=C1\NC(=O)c2ccccc21	none (no result: Casp6 inh, RAD52 anneal inh)
COc1ccc(S(=O)(=O)N2CCC3(CC2)CN(Cc2ccccc2OC)[C@@H](CO)c2[nH]c4cc(OC)ccc4c23)cc1	RAD52 anneal inh 52 (no result: NSD2 HMT inh, RAD54 inh, Glyco luc inh)
COC1=C(Br)C(=O)c2ncccc2C1=O	Casp6 inh 98 (no result: NSD2 HMT inh, RAD54 inh)
NC(=O)C1CCN(C2=C(NS(=O)(=O)c3ccc(Br)cc3)C(=O)c3ccccc3C2=O)CC1	NSD2 HMT inh 52
C[C@@H]1CN([C@@H](C)CO)C(=O)c2cc(NS(=O)(=O)c3ccccc3)ccc2O[C@@H](C)CCCCO[C@H]1CN(C)C	none (no result: NSD2 HMT inh, Glyco luc inh)
CCC(=O)Nc1ccc2c(c1)C(=O)N(C)C[C@H](OC)[C@H](C)CN(Cc1cccc(F)c1)[C@@H](C)CO2	none (no result: NSD2 HMT inh, Glyco luc inh)
CO[C@H]1CN(C)C(=O)c2cc(NS(=O)(=O)c3c(C)noc3C)ccc2OC[C@H](C)NC[C@H]1C	none (no result: NSD2 HMT inh, Glyco luc inh)
O=C(Nc1cccnc1Cl)c1ccc(=O)oc1	Casp6 inh 54
COc1cc(/C=C/C(=O)c2ccc3c(c2)OCCO3)cc(OC)c1OC	Glyco luc inh 42.1 (no result: NSD2 HMT inh)
NCCCNCCCCNCCCN	RAD52 anneal inh 111 (no result: NSD2 HMT inh)
COc1ccccc1-c1csc(C(NC(C)=O)c2ccccc2)n1 (stereo not given)	Glyco luc inh 42
Cc1ccccc1-c1ccc(C2[C@@H]3CN(S(=O)(=O)c4ccccc4)C[C@H]2N3)cc1 (stereo not given in full)	none (no result: NSD2 HMT inh, RAD54 inh, Glyco luc inh)
C[C@@H]1CCCCO[C@H](CN(C)C(=O)Nc2ccc(F)cc2)[C@@H](C)CN([C@@H](C)CO)C(=O)c2cc(NS(=O)(=O)c3cccs3)ccc2O1	none (no result: NSD2 HMT inh, RAD54 inh, Glyco luc inh)
COc1cc(-c2cnc3c(NC(C)=O)cc(-c4ccccc4CN(C)C)cn23)cc(OC)c1OC	Glyco luc inh 40
CN1C(=O)c2cc(NC(=O)c3cccc(F)c3)ccc2OC[C@@H]2O[C@@H](CC(=O)N3CCc4ccccc4C3)CC[C@H]21	Casp6 inh 56.0 (no result: NSD2 HMT inh, Glyco luc inh)
Cc1onc(-c2ccc(Cl)cc2Cl)c1-c1csc(N/N=C/c2ccccc2Cl)n1	Casp6 inh 38 (no result: RAD54 inh)
O=C(CCCN1C(=O)/C(=C\c2ccco2)SC1=S)Nc1ccc2ccccc2c1	none (no result: RAD54 inh)
Cc1noc(C)c1S(=O)(=O)N(C)C[C@H]1OCCCC[C@@H](C)Oc2ccc(NC(=O)Nc3ccc(C(F)(F)F)cc3)cc2C(=O)N([C@@H](C)CO)C[C@@H]1C	none (no result: NSD2 HMT inh, Glyco luc inh)
COCC(=O)Nc1ccc2c(c1)C(=O)N(C)C[C@H](OC)[C@@H](C)CN(Cc1ccccc1OC)[C@@H](C)CO2	none (no result: NSD2 HMT inh, Glyco luc inh)
CC(C)CCNC(=O)CCCOc1cc(=O)n(C)c2ccccc12	Glyco luc inh 31
C[C@H](CO)N1C[C@H](C)[C@H](CN(C)S(=O)(=O)c2ccc(F)cc2)Oc2ccc(NC(=O)Nc3ccc(C(F)(F)F)cc3)cc2CC1=O	none (no result: NSD2 HMT inh, RAD54 inh, Glyco luc inh)
C=Cc1c(C)c2cc3[nH]c(cc4nc(cc5nc(cc1[nH]2)C(C)=C5CCC(=O)O)C(CCC(=O)O)=C4C)c(C)c3C=C	Casp6 inh 57 (no result: NSD2 HMT inh)
Nc1ccc(N2CCCCC2)c2nonc12	NSD2 HMT inh 82.6
O=C1N/C(=C\c2ccc(O)cc2)C(=O)c2ccccc21	Casp6 inh 82.8, Glyco luc inh inconclusive
Cc1ccc(C(=O)O)cc1NC(=S)NC(=O)c1ccc(COc2ccccc2)cc1	Casp6 inh 38
O=C(CCCN1C(=O)/C(=C\c2ccccc2)SC1=S)Nc1ccc(O)cc1C(=O)O	none (no result: Casp6 inh)
CCC(=O)Nc1ccc2c(c1)C(=O)N(C)C[C@H](OC)[C@@H](C)CN(Cc1ccncc1)[C@H](C)CO2	none (no result: NSD2 HMT inh, Casp6 inh, Glyco luc inh)
